Measured values published in PubChem BioAssay AID1851 (National Center for Advancing Translational Sciences (NCATS), 2009).
About 4,000 (25%) of roughly 16,000 compounds were called active. About 26% were inconclusive and are not listed. These entries were drawn from the full list. Values without a mark were called inactive. Calls come from the whole dose curve; as a rule, active = well fitted curve in the direction sought with a large enough effect; inconclusive = small, poorly fitted or top-dose-only effect, or effect the other way; inactive = no such curve, though single readings can be large or run the other way.
% is set by controls: 0 for no effect and ±100 for the full control effect.

Each compound was assayed against Cytochrome P450 2C9 (Homo sapiens) (UniProt P11712) (assay: Cytochrome panel assay with activity outcomes). Conditions: recombinant CYP, pro-luciferin dealkylation, luminescence, p450-cyp2c9; series mostly up to 57.1 µM; activity, negative = inhibition: at the top concentration.
Cytochrome P450 2C9 (Homo sapiens), sequence (P11712 whole entry, looked up): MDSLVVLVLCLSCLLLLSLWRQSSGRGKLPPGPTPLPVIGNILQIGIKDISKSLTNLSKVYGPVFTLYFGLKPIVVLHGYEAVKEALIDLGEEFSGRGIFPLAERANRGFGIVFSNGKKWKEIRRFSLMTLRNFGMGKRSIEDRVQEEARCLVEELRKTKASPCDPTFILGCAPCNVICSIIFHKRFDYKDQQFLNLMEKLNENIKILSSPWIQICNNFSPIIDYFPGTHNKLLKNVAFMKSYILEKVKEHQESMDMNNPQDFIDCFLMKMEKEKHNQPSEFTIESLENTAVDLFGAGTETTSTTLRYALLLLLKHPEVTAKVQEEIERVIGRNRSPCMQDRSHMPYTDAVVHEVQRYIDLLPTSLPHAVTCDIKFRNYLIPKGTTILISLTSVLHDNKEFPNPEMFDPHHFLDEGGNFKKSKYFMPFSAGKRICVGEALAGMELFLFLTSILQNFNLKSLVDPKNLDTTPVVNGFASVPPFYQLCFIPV
With CN(Cc1ccccc1)Cn1ccnc1 the AC50 was 2510 nM (active).
For Cc1c(Cl)cccc1NC(=O)c1ccc(-n2ccnc2)nc1, the AC50 was 79.4 nM (active).
Cn1c(=O)c(-c2cc(F)cc(F)c2)nc2cncnc21 was tested, and the “activity, negative = inhibition” value was -20.8%.
COc1cc(Br)c(C(C)NC(=O)c2cccc(Br)c2)cc1OC (configuration not stated) was tested, and the AC50 was 2820 nM (active).
CC(=O)NCCNc1ncncc1-c1ccccc1CN(C)C was tested, and the activity, negative = inhibition was 4.96% [at 2.29 µM].
Work on C/C(CCN1CCc2nc(-c3ccccc3)c(-c3ccccc3)cc2C1)=N\O[C@@H](C)c1cn([C@@H]2COC[C@@H]2O)nn1 yielded an activity, negative = inhibition of -10.5% [at 11.4 µM].
CCC(=O)O[C@@H]1[C@H](C)O[C@H](O[C@H]2[C@@H](N(C)C)[C@H](O)[C@@H](O[C@@H]3[C@@H](CC=O)C[C@@H](C)[C@@H](O)/C=C\C=C/C[C@@H](C)OC(=O)C[C@@H](OC(=O)CC)[C@H]3OC)O[C@H]2C)C[C@]1(C)O gave an activity, negative = inhibition of 4.08% [at 25.6 µM].
With CCOc1cccc(/C(O)=C2/C(=O)C(=O)N(Cc3cccnc3)C2c2ccco2)c1 (configuration not stated) the AC50 was 1580 nM (active).
In the case of COc1ccccc1CCn1c(=O)c(-c2cccc(F)c2)nc2cncnc21, the AC50 was 2510 nM (active).
With Cn1cccc1C(=O)N1CCC[C@@]2(CCN(c3ccccn3)C2)C1 the “activity, negative = inhibition” value was 3.61%.
N[C@@H](Cc1[nH]nc2ccccc12)C(=O)O was tested, and the activity, negative = inhibition was 7.77% [at 11.4 µM].
With O=C(Nc1ccc(F)cc1)c1ccc(-n2ccnc2)nc1 the AC50 was 178 nM (active).
In the case of COc1ccccc1CCn1c(=O)c(-c2cc(F)cc(F)c2)nc2cncnc21, the AC50 was 1580 nM (active).
O=C(O)[C@@H](O)Cc1ccccn1 gave an activity, negative = inhibition of -2.15% [at 11.4 µM].
With O=C1O[C@H](CN2CCOCC2)CN1/N=C\c1ccc([N+](=O)[O-])o1 the “activity, negative = inhibition” value was 8.64% [at 25.6 µM].
With Oc1c(CN2CCCCC2)cc(Br)c2cccnc12 the “activity, negative = inhibition” value was -18.6%.
With COCCCN1C(=O)C(=O)/C(=C(/O)c2ccc(OC)cc2C)C1c1cccnc1 (configuration not stated) the “activity, negative = inhibition” value was -3.89%.
With COc1ccc(C2C(C(=O)c3ccco3)=C(O)C(=O)N2Cc2cccnc2)cc1OC (configuration not stated) the “activity, negative = inhibition” value was 18%.
With CC1CCN(CCc2nc3cc(NC(=O)NC4CCCCC4)ccc3n2C)CC1 the “activity, negative = inhibition” value was -16%.
With C[C@@H](C[N+](C)(C)C)OC(N)=O the “activity, negative = inhibition” value was 1.12% [at 25.6 µM].
With COCCn1c(=O)c(-c2cc(F)cc(F)c2)nc2cncnc21 the “activity, negative = inhibition” value was 4.81%.
For COCCn1c(=O)c(-c2cccc(F)c2)nc2cncnc21, the “activity, negative = inhibition” value was -29.5%.
Work on CN(Cc1ccco1)c1ccnc(-c2cccc(NS(C)(=O)=O)c2)n1 yielded an activity, negative = inhibition of -11.7% [at 2.29 µM].
For C[C@]12CC[C@H]3c4ccc(O)cc4CC[C@@H]3[C@H]1CC[C@@H]2OC(=O)CCC1CCCC1, the activity, negative = inhibition was 17.9% [at 11.4 µM].
COc1ccc(C(=O)NC(C)c2cc(OC)c(OC)cc2Br)cc1 (configuration not stated) was tested, and the AC50 was 12600 nM (active).
For COc1ccc(-n2c(=O)c(-c3cccc(F)c3)nc3cncnc32)cc1, the “activity, negative = inhibition” value was 2.43%.
For CCc1cccc2c(C=C(C#N)C#N)cn(CC(=O)N3CCCCC3)c12, the “activity, negative = inhibition” value was -10.4%.
In the case of COc1ccc(/C(O)=C2/C(=O)C(=O)N(Cc3cccnc3)C2c2ccco2)cc1OC (configuration not stated), the AC50 was 8910 nM (active).
Compound CC(=O)NCCNc1ncnc2ccc(-c3ccc(C(=O)N(C)C)cc3)cc12 has an activity, negative = inhibition of 3.47% [at 2.29 µM].
For Cn1c(CN2CCCC2)nc2cc(NC(=O)C3CCCCC3)ccc21, the “activity, negative = inhibition” value was 0.65%.
For COc1cccc(/C(O)=C2/C(=O)C(=O)N(Cc3cccnc3)C2c2ccco2)c1 (configuration not stated), the AC50 was 398 nM (active).
With COCCN1C(=O)C(=O)/C(=C(/O)c2cccc(OC)c2)C1c1ccco1 (configuration not stated) the “activity, negative = inhibition” value was -10.9%.
For CCCNc1[nH]c(=O)n(C)c(=O)c1N=O, the “activity, negative = inhibition” value was -18.2%.
With CCNc1ncc2nc(-c3ccc(Cl)cc3)c(=O)n(C)c2n1 the “activity, negative = inhibition” value was -25.8%.
COc1cc(NS(=O)(=O)c2ccc(N)cc2)ncn1 was tested, and the activity, negative = inhibition was -4.22% [at 25.6 µM].
For Cc1cc(N2CCN(C)CC2)n2nc(-c3ccc(Cl)cc3)nc2n1, the activity, negative = inhibition was 6.91% [at 11.4 µM].
Compound c1ccc2c(CN3CCN(Cc4c[nH]c5ccccc45)CC3)c[nH]c2c1 has an activity, negative = inhibition of -0.0395% [at 11.4 µM].
For O=C(Nc1ccc2c(c1)nc1n2CCN(C2CCCCC2)C1)NC1CCCCC1, the AC50 was 14100 nM (active).
In the case of NC(=O)c1csc(-c2ccc(CO)o2)n1, the activity, negative = inhibition was 6.84% [at 11.4 µM].
CCN(CC)C(=O)Cn1cc(/C=C(\C#N)C(=O)N2CCN(c3ccccc3)CC2)c2ccccc21 was tested, and the AC50 was 3550 nM (active).
COc1ccccc1CNc1ccnc(-c2ccc3c(c2)OCO3)n1 gave an activity, negative = inhibition of -27.5% [at 2.29 µM].
In the case of CC(C)NC(=O)N1CCCC2(CCN(C(=O)c3cccc(F)c3)CC2)C1, the “activity, negative = inhibition” value was 24.4%.
With CC1(C)CC(=O)c2cn3ncnc3nc2C1 the “activity, negative = inhibition” value was 5.85%.
N[C@](CC1c2ccccc2Oc2ccccc21)(C(=O)O)[C@@H]1C[C@@H]1C(=O)O was tested, and the AC50 was “inactive”.
CC(=O)Nc1ccc(S(=O)(=O)NC(CC(=O)NCCCN2CCOCC2)C(C)C)cc1 (configuration not stated) was tested, and the AC50 was “inactive”.
With Cc1cn2c(-c3ccncc3)nnc2s1 the AC50 was “inactive”.
For O=C(O)Cc1ccc(O)c(O)c1, the “activity, negative = inhibition” value was -21.4%.
